Bioassay records deposited in PubChem by National Center for Advancing Translational Sciences (NCATS).
Compounds with a hit are over-represented: about 19% of the library has one in this group of screens.
Pf growth 48h: P. falciparum growth inhibition at 48 hours (one generation); P. falciparum luciferase growth in erythrocytes, 48 h; Potency, µM (series often up to 28.7 µM), without a hit: at the top dose activity change, negative = inhibition, actives largely listed as inhibitors; 5.9% of 310,000 active; AID 504832; further: potency means the concentration at half of the fitted maximal effect; on the % scale 0 is the no-effect control and ±100 the full control effect
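In quantitative HTS format, infected erythrocytes bearing luciferase-reporter parasites were treated for a single generation at 37 C. Luminescence after adding detection reagent served as the growth measure.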
Pf growth 96h: inhibits malaria parasite growth, 96 h | 6.9% of 320,000 active | Potency, µM (doses to about 28.7 µM), for inactives: at the top dose activity change, negative = inhibition, most hits filed as inhibitors | P. falciparum luciferase reporter growth, 96 h | AID 504834; further: potency means the concentration at half of the fitted maximal effect; on the % scale 0 is the no-effect control and ±100 the full control effect
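Luminescence readout: decreased luciferase signal marks inhibited growth of reporter-expressing P. falciparum in infected red cells (2% hematocrit, 0.05% parasitemia final), exposed to compound two generations (96 h, 37 C, 5% CO2).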
CHX counter: affects cycloheximide protein synthesis inhibition readout, counter-screen. cell reporter, cycloheximide protein synthesis inhibition counterscreen. max response, %. 12% of 300,000 active. AID 2314; in the data active means max response mostly above about 13%, no sharp cut-off; inactive means mostly below about 14%; further: read at 38.3 µM for the half of the compounds with a filed dose; 0% is about no effect
Shiga toxin inh: blocks Shiga toxin action in Vero cells; Vero cells, Shiga toxin protein synthesis inhibition reporter; inhibition, % at 38.7 µM; 9.2% of 290,000 active; AID 2315; in the data active means inhibition mostly above about 28%, no sharp cut-off; inactive means mostly below about 43%; further: 0% is about no effect
Marburg entry inh: inhibitors of Marburg virus binding or cell entry; 1.8% of 300,000 active; AID 540276; Marburg virus pseudotyped entry inhibition, cell reporter; Potency, µM (titrated, usually from 37.8 µM), inactives show at the highest dose activity change, negative = inhibition, hits mostly inhibitors; calls by dose curve; tested in HEK293 cells; further: potency means the concentration at half of the fitted maximal effect; on the % scale 0 is the no-effect control and ±100 the full control effect
Lassa entry inh: Lassa virus entry inhibition. 1.2% of 300,000 active. Potency, µM (doses to about 37.9 µM), without a hit: at the top dose activity change, negative = inhibition, hits mostly inhibitors. AID 540256. Lassa virus pseudotype entry inhibition, cell reporter; calls by dose curve; tested in HEK293 cells; further: potency means the concentration at half of the fitted maximal effect; on the % scale 0 is the no-effect control and ±100 the full control effect; nearly all actives have a fitted effect of over 50% in size
* = called active by the depositor; i = inactive; ? = inconclusive; nt = no result given; ! = a repeat was not active; [ ] = another dose, or the depositor's remark. Unless noted, the call rests on the fitted dose curve; in most records, active means well fitted inhibition curve with a large enough effect; inconclusive means small, poorly fitted or top-dose-only effect, or another doubt; inactive means no such curve, though single readings can be large or run the other way.

SMILES	Pf growth 48h	Pf growth 96h	CHX counter	Shiga toxin inh	Marburg entry inh	Lassa entry inh
O=[N+]([O-])c1ccc(CN2CCCCCC2)s1	8.5%	?	-3.8	-4.5	?	5.8%
COCCn1c(C)cc(C(=O)COC(=O)c2ccc[nH]c2=O)c1C	60.9%	204.8%	1.6	23.7	?	?
O=Cc1ccc(OCC(=O)NCC2CCCO2)cc1 (centres undefined)	0.0%	5.3%	-2.1	-8.2	-13.1%[46.1 µM]	15.8%[46.1 µM]
N#CC(C(=S)Nc1ccccc1)c1nc2ccccc2[nH]1 (centres undefined)	?	4.65µM*	18.7*	24.7	nt	nt
O=C(Nc1ccccc1F)c1ccc(C(=O)c2ccccc2)cc1	84.7%	116.9%	28.9*	75.0*	?	-4.7%
C[C@]12CCC(=O)C=C1C=C[C@@H]1[C@@H]2CC[C@@]2(C)[C@H]1CC[C@@]2(O)CCC(=O)O	-0.8%	6.3%	nt	nt	nt	nt
CCN(CC)C(=O)CCc1nnc(Cc2cccc(C(F)(F)F)c2)o1	34.3%	16.9%	5.4	-10.6	?	9.0%
Oc1ccc(C=NC2CCCCC2)c(O)c1	8.8%	10.4µM*	2.7	-2.1	-2.8%[46.1 µM]	?
CC(C)OCCCn1c(=O)c2ccccc2n2c(CCC(=O)O)nnc12	nt	1.65µM*	1.3	-3.5	20.1%	11.5%
COc1ccc(NC(=O)CCN2CCN(c3ccccc3F)CC2)c(OC)c1	?	10.4µM*	1.8	nt	0.4%	-25.2%
CCN1C(=O)/C(=C/C=C2/CCCN2C)OC1=S	91.0%	9.8%	28.1*	45.7*	-1.3%	13.0%
c1ccc2[nH]c(SCc3cn4ccccc4n3)nc2c1	?	18.3%	20.1*	53.6*	?	-9.6%[46.1 µM]
CC(=O)c1ccc(NC(=S)NC(=O)/C=C/c2ccccc2)cc1	22.4%	10.8%	23.7*	38.3*	nt	nt
CCc1sc(N(C(=O)Cc2ccccc2)c2ccccc2F)nc1-c1ccc(C)cc1	?	10.4µM*	-6.0	6.9	0.5%	nt
Cc1cccc(N(O)C(=O)Nc2cccc(Cl)c2)c1	?	?	37.2*	56.0*	10.7%	16.0%
CC(C)OC(=O)C1C2C=CC3(CN(CC4CCCO4)C(=O)C13)O2 (centres undefined)	6.6%	?	-1.3	-3.4	3.6%	21.1%
Cc1cccc(N2C(=O)CSC23C(=O)N(Cc2cccc(C(F)(F)F)c2)c2ccccc23)c1 (centres undefined)	nt	nt	nt	nt	nt	-19.6%[46.1 µM]
Cc1ccc(Nc2nc(N)c([N+](=O)[O-])c(N3CCC(C)CC3)n2)cc1C	?	?	-3.6	1.4	14.1µM*	-1.5%
CCCCCNc1nc(-c2ccccc2)cs1	-5.7%	nt	41.6*	80.1*	-7.8%	nt
CC(=O)Nc1cccc(NC(=O)Nc2cccc(F)c2)c1	33.4%	15.9%	9.3	16.7	nt	nt
CSCCC(NC(=O)c1ccco1)C(=O)Nc1ccc(C)c(S(=O)(=O)N2CCOCC2)c1 (centres undefined)	?	-5.3%	nt	nt	-28.0%	1.0%[46.1 µM]
COc1ccc(-c2csc(NCc3ccco3)n2)cc1	185.2%	nt	42.4*	71.8*	?	?
CC(=O)c1ccc(OCCCC(=O)Nc2ccc3c(c2)OCCO3)cc1	-21.3%	?	nt	nt	nt	nt
COC(=O)[C@H](Cc1ccccc1)NC(=O)NCc1ccccc1OC	-3.7%	nt	-0.9	-8.4	?	-2.7%
COc1cc2c(cc1OC)CN(c1ccc(-c3ccccc3OC)nn1)CC2	5.22µM*	5.9%[5.75 µM]	-2.9	3.9	?	?
SMILES	Pf growth 48h	Pf growth 96h	CHX counter	Shiga toxin inh	Marburg entry inh	Lassa entry inh
CCOc1ccc(/C=N/NC(=O)c2cc3c(OC)cccc3[nH]2)cc1	?	?	-2.2	-5.0	?	?
O=C(CSc1nnc(-c2ccccc2F)o1)Nc1ccccc1Cl	nt	nt	nt	nt	41.1%[46.1 µM]	1.7%[46.1 µM]
O=C(Cc1ccccc1)Nc1ccc(S(=O)(=O)N2CCOCC2)cc1	-1.2%	?	-4.1	3.2	?	10.9%[46.1 µM]
O=C(Nc1ccc(N2CCOCC2)cc1)C1CCCCC1	21.2%	40.0%	22.4	85.2*	0.4%	26.4%
O=C(CSc1nccn1Cc1ccccc1)Nc1nc2ccccc2s1	nt	nt	nt	nt	nt	-26.1%[46.1 µM]
O=C(/C=C/c1ccc(Cl)c([N+](=O)[O-])c1)Nc1ccc(N2CCCC2)c(Cl)c1	?	79.9%[5.75 µM]	-4.1	15.1	?	-1.8%
COc1ccc(-c2noc(CCC(=O)Nc3ccc(C)c(C)c3)n2)cc1	-13.4%	nt	14.8*	34.4	3.0%	-12.0%
Cc1ccc(NC(=O)CSc2nc(N)cc(=O)[nH]2)cc1Cl	?	1.9%	1.4	-7.6	1.5%[46.1 µM]	1.4%
CC(C)Sc1nc(N2CCOCC2)c2c3c(sc2n1)COC(C)(C)C3	?	?	-2.1	-20.1	?	?
CNC(=S)NNC(=O)c1ccccc1Br	-16.1%	9.28µM*	0.4	-10.4	?	?
COCC(=O)Nc1nnc(-c2ccc(C(C)(C)C)cc2)s1	12.7%	16.1%	51.9*	91.2*	nt	nt
S=c1[nH]nc(-c2ccco2)n1-c1ccccc1Cl	?	30.8%	32.5*	67.5*	1.8%[46.1 µM]	?
O=c1cc(C(Cl)(Cl)Cl)oc2c1ccc1ccccc12	0.131µM*	0.262µM*	-1.3	21.6	2.06µM*	?
O=C(c1cc2ccccc2oc1=O)N1CCN(c2ccc(N3CCOCC3)nn2)CC1	-2.9%	-24.2%	-2.7	19.4	-5.0%	nt
COc1cccc(C2=NOC(C(=O)N3CCc4ccccc4C3)C2)c1 (centres undefined)	7.0%	?	12.5*	26.2*	nt	nt
Cc1cccc2cc3c(nc12)SC(=NCC1CCCO1)N(Cc1ccco1)C3 (centres undefined)	4.15µM*	-6.3%	19.9*	41.1	?	?
Cc1ccccc1N/C=C/C(=C(C#N)C#N)N(C)C	-5.9%	2.0%	-1.5	18.7	19.7%	14.6%
CCc1ccccc1NC(=O)Nc1ccsc1C(=O)OC	-12.1%	275.1%	12.8	27.6	nt	nt
Cc1ccc(OCCCOc2cccc3cccnc23)cc1C	?	-38.2%	17.1*	24.5	-3.8%	3.4%
Cc1c(Cl)c([N+](=O)[O-])nn1Cc1ccc(C(=O)N/N=C\c2cccc(Br)c2)o1	9.28µM*	?	-3.3	13.0	?	-27.3%
